Laboratory results: ChEMBL document CHEMBL2218924, “A broad activity screen in support of a chemogenomic map for kinase signalling research and drug discovery” (Biochem J, 2013)

Legend:
[1] = target: T1, Serine/threonine-protein kinase 17A (Homo sapiens) (UniProt Q9UEE5); settings: at 1 µM
T1 sequence (whole entry): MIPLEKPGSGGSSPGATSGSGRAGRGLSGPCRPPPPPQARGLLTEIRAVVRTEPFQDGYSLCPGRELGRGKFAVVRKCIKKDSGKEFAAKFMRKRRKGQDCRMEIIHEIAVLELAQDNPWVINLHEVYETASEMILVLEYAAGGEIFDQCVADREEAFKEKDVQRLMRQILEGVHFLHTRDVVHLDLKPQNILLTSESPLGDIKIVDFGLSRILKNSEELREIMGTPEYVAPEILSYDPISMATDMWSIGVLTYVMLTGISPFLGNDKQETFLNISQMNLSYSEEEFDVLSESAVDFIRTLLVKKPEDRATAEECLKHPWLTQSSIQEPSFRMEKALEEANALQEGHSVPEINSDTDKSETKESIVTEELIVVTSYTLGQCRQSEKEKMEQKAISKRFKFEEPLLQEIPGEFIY

[2] = target: T1, Serine/threonine-protein kinase 17A (Homo sapiens); settings: at 10 µM
[3] = target: T2, Dual specificity tyrosine-phosphorylation-regulated kinase 2 (Homo sapiens) (UniProt Q92630); settings: at 1 µM
T2 sequence (whole entry): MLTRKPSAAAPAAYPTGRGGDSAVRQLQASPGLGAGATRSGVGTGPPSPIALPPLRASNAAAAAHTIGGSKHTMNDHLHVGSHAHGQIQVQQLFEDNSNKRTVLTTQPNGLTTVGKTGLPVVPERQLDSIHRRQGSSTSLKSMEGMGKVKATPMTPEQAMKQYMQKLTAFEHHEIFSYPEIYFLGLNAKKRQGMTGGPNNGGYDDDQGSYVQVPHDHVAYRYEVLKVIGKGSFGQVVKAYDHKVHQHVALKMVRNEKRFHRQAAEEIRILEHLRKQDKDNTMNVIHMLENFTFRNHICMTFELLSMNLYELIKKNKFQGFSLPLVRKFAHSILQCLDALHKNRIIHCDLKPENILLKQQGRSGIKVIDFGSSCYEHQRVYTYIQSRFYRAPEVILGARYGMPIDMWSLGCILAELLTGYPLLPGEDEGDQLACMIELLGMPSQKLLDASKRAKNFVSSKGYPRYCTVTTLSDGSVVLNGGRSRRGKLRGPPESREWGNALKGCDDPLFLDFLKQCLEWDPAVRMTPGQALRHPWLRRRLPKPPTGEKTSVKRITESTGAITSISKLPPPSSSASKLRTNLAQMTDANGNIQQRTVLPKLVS

[4] = target: T2, Dual specificity tyrosine-phosphorylation-regulated kinase 2 (Homo sapiens); settings: at 10 µM
[5] = target: T3, Ephrin type-A receptor 1 (Homo sapiens) (UniProt P21709); settings: at 1 µM
T3 sequence (whole entry): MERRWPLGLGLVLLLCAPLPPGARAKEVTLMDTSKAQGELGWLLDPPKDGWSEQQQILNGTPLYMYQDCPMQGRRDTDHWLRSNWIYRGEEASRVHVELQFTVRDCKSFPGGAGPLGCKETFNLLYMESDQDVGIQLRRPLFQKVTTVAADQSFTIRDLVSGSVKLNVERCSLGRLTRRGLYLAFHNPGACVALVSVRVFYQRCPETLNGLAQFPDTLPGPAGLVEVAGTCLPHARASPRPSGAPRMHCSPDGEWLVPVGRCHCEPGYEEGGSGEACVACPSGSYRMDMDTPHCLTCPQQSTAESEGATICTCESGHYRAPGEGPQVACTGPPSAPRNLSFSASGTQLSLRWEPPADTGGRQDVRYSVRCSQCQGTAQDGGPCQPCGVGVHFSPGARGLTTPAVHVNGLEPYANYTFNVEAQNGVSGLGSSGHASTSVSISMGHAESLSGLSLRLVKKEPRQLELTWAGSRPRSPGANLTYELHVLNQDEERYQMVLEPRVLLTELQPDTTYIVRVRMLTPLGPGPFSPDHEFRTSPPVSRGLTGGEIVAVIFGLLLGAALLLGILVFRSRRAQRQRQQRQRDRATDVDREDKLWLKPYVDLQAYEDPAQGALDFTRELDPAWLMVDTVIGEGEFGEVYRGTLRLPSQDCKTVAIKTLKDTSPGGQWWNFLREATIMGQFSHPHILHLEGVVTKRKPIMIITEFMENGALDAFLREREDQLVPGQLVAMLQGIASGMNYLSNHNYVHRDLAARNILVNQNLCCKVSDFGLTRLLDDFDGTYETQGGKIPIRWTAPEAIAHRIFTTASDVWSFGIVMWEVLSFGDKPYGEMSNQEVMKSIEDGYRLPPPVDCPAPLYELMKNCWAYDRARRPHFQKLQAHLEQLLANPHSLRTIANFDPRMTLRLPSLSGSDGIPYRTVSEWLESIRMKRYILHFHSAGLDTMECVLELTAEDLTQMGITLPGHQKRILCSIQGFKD

[6] = target: T3, Ephrin type-A receptor 1 (Homo sapiens); settings: at 10 µM
[7] = target: Ephrin type-A receptor 2 (Homo sapiens) (UniProt P29317); settings: at 1 µM
Chain of Ephrin type-A receptor 2 (Homo sapiens) (P29317 whole entry): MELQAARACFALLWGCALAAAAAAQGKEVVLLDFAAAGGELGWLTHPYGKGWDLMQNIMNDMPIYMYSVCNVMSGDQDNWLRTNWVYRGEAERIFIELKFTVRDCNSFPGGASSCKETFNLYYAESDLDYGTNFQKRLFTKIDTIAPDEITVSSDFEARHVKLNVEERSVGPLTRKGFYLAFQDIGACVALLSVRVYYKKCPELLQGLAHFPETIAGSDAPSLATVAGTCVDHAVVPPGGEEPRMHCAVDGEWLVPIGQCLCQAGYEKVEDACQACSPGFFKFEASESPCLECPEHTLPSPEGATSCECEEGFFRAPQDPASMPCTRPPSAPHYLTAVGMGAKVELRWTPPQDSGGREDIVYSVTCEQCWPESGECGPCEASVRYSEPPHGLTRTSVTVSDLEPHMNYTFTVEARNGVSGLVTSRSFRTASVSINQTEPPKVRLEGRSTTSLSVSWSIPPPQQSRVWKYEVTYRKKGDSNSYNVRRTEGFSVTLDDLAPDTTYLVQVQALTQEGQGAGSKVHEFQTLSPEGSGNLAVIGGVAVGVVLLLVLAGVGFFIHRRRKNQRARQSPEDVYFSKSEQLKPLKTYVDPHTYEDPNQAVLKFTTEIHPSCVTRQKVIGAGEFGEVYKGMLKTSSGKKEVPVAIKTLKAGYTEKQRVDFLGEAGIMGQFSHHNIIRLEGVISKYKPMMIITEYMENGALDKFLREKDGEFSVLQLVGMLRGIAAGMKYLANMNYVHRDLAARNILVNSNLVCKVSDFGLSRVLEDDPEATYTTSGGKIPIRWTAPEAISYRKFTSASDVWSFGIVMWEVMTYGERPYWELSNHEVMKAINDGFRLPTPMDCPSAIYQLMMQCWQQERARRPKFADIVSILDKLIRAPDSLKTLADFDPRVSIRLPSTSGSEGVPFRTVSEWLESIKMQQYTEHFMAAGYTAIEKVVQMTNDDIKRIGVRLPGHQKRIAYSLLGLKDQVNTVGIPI

[8] = target: Ephrin type-A receptor 2 (Homo sapiens) (UniProt P29317); settings: at 10 µM
[9] = target: T4, Ephrin type-A receptor 3 (Homo sapiens) (UniProt P29320); settings: at 1 µM
T4 sequence (whole entry): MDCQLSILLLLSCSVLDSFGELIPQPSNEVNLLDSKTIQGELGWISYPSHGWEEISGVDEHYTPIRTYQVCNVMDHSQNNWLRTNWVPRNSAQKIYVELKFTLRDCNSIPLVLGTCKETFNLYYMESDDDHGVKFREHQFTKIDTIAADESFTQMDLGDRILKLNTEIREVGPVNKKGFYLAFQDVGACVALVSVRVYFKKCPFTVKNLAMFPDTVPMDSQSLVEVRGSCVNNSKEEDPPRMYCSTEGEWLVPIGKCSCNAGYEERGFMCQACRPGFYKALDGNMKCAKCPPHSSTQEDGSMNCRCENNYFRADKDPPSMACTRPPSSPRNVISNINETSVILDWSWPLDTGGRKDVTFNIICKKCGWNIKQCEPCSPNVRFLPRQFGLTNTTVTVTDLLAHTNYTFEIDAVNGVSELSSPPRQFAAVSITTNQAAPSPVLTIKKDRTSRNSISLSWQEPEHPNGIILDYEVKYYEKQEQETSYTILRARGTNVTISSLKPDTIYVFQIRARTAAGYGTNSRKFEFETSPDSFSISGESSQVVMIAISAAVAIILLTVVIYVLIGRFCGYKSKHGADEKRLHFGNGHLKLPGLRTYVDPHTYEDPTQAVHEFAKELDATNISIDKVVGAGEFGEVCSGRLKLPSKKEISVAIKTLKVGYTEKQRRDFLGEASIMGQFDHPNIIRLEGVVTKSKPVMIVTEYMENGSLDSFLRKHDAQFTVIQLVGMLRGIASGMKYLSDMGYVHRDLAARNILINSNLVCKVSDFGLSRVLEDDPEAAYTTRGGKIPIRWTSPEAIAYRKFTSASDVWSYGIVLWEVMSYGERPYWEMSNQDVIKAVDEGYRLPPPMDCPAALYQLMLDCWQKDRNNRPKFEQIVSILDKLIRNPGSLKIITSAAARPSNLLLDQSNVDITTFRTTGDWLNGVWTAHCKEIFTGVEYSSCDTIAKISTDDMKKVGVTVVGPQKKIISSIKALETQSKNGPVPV

[10] = target: Epidermal growth factor receptor (Homo sapiens) (UniProt P00533); settings: at 10 µM
Chain of Epidermal growth factor receptor (Homo sapiens) (P00533 whole entry): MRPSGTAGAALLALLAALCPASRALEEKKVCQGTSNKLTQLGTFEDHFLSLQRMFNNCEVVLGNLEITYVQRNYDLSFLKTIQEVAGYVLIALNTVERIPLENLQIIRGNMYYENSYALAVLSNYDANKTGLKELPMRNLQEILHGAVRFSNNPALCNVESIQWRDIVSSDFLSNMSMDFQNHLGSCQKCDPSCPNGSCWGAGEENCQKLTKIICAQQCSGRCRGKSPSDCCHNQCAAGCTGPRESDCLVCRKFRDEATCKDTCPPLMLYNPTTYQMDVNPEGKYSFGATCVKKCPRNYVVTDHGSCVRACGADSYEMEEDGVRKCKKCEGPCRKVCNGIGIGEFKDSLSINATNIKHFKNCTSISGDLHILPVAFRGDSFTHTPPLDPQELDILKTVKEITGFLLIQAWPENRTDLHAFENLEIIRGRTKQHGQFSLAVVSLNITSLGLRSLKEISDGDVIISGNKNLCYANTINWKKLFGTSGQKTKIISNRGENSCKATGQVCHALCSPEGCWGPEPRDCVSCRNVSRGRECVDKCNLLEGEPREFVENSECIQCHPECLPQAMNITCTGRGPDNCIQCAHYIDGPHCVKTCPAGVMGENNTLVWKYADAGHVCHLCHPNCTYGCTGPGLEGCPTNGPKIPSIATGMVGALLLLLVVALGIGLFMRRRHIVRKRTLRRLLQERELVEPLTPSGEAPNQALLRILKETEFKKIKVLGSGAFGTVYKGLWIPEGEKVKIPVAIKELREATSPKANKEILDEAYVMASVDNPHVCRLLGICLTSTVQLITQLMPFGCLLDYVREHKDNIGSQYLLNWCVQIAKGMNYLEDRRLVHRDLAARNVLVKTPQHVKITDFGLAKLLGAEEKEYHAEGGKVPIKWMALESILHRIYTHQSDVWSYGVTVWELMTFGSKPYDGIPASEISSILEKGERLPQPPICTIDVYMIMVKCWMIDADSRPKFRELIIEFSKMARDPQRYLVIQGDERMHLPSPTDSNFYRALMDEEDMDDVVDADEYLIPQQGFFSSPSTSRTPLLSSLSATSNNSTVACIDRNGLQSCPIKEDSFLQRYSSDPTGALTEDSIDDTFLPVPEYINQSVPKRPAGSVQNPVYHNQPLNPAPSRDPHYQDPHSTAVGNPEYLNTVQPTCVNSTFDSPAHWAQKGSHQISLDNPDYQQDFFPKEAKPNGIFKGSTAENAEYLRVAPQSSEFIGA

SMILES	residual activity [1] [%]	residual activity [2] [%]	residual activity [3] [%]	residual activity [4] [%]	residual activity [5] [%]	residual activity [6] [%]	residual activity [7] [%]	residual activity [8] [%]	residual activity [9] [%]	residual activity [10] [%]
O=[N+]([O-])/C=C/c1ccc2c(c1)OCO2	119	63	101	106	95	102	106	115	115	
O=c1[nH]c2ccccc2n1C1CCN(Cc2ccc(-c3nc4cc5[nH]cnc5cc4nc3-c3ccccc3)cc2)CC1	126	112	111	98	102	90	103	95	112	
COc1cc2ncnc(Nc3ccc(OCc4ccccc4)cc3)c2cc1OC	116	95	102	94	94	104	125	108	115	
O=C1c2ccccc2-c2nc3nnnn3nc21	108	114	101	100	100	123	107	116		
COc1cc(OC)c(/C=C2\C(=O)Nc3ccccc32)c(OC)c1			102	93	89	82	88	93	97	
COC(=O)[C@@]1(O)C[C@H]2O[C@]1(C)n1c3ccccc3c3c4c(c5c6ccccc6n2c5c31)C(=O)NC4	0	1	2	-4	3	0	44	8	42	
O=C1NC(=O)c2c1c1c3ccccc3n3c1c1c2c2ccccc2n1C1CCC3O1	16	8	91	58			94	98		
C[S+]([O-])c1ccc(-c2nc(-c3ccc(F)cc3)c(-c3ccncc3)[nH]2)cc1 (configuration not stated)	123	103	115	98	90	26	95	62	105	
O=C1Nc2ccc3ncsc3c2/C1=C/c1c[nH]cn1	1	1	1	-5	58	24	77	31	82	
c1cc(-c2cnn3cc(-c4ccc(OCCN5CCCCC5)cc4)cnc23)ccn1	19	7	52	7	17	1	59	8	58	
COc1ccc2c(c[n+](C)c3c4cc5c(cc4ccc23)OCO5)c1OC		77		96	94			100		
CCc1nc(-c2ccc(OC)cc2)[nH]c1-c1ccncc1				34			105	105		
N/C(=N\[N+](=O)[O-])N/N=C\c1ccc(-c2cccc([N+](=O)[O-])c2)o1	76	87	90	95		97			97	
CCn1cnc2c(Nc3cccc(Cl)c3)nc(N[C@@H]3CCCC[C@@H]3N)nc21	90	83		85	15	3	66	24	61	95
COc1ccc2c(c1)/C(=C/c1cnc[nH]1)C(=O)N2			77	16						97
CC(C)[C@H](CO)Nc1nc(Nc2cccc(Cl)c2)c2ncn(C(C)C)c2n1	116	92	99	86	69	14	69	27	86	
CC(C)(C)c1cc(C=C(C#N)C#N)cc(Br)c1O	147	100	107	101	115	130	107	104	122	
